Measured values as given in the supplement of paper PMC6555819.

What follows are sequences tested on VDR:RXRa (NR concentration 270 nM, RXRa partner concentration 90 nM) (assay: PBM binding z-score (relative to random genomic background probes); higher = stronger binding; sequences stand for … in GC…GCGATTGACAGCGTAGAATGAAGG).
Protocol: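 Protein-binding microarray (Agilent 4x180K custom design, double-stranded 60-nt probes: 5' GC cap, 34-nt variable region, 24-nt constant primer region; full probe sequence given). Purified or IVT nuclear receptor:RXRα heterodimers (3:1 NR:RXRα, mostly 270:90 nM) or homodimers were incubated for 1 h in PBS with 2% milk and no ligand, then detected with Alexa488 antibodies. Fluorescence from o1-orientation probes (~5 replicates averaged) was converted to z-scores against 500 random hg19 background probes. Variable regions are seed direct-repeat (DR0–DR5) sites, all their single-nucleotide variants and half-site ablations.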

Sequence	PBM binding z-score
CCTACTGGGCCAAAAAGGTCTTTGATGCCGATAA	-0.154
AATTACGGGTCAACGAGGTTATAGCACGCGTATA	7.73
GATACAGGGTCACCTAGAGGCCAGAGTATGGAAA	4.76
CGTCCAATGTCAGAGAGGTCAGTGAATGCCGAGT	5.22
CCTAGCAGGCAAGGGTCACTCAAGCATTTCGCTT	2.81
ATCTCTAAGTAAGACTCAGTTCAGTGAAGAACGC	0.712
TCTATTAGTTGATTAGGGCAACAGAAACAGCGGA	0.574
ACAGCCAGGTGATGAAGGTAACTCAGGCTATCAT	-0.126
TCTAGCAGGCCAGGGGGTCACTCAAGAGGTACGG	4.25
AGAACGAGGGCACGCTGAGTTGTTAGCAGAGTAG	1.6
CCTTACGGGTCAAGGTTATAACACGGGTGGTACG	3.51
ACTATTAGTGGAGACGAGGGCAACCGATAGGTTG	0.101
AGTCAAAGTTCAGGACGAGGCAACGTAAAGCACG	1.93
TAGCCTAGGTCATTCAGGGACCAGTATAGAAAGC	2.57
ACTAGCAGGCCAAGTTTGGGTCCCTCAAACAAAG	-0.796
CCTACTGGCCCAAAGGTCATTGATTCCAATGCTC	4.28
CGTAGCAGGCCAATCTGGGTCACTCAAGGCTTGA	0.309
CGTCAAAGTTCAACTAAGATAACGTAAAGCACGC	4.2
GATACAGGGTCAAGGCCAGAGGACGCGTATTGAT	4.11
CGAACTAGGTCAAGGTCAAAGTCGGTTTGTGCCA	4.97

Sequence	PBM binding z-score
GCGCCTGGGGCATCAGCAGGTTACCATAACTTAA	-0.28
TAGCCTAGGTCATTGGGCCAGTACAGTACGCATC	2.19
GCGACTGGGGCAAAGCAGGTTACCATGAGGTTGG	0.114
AGAATGAGGTTACCAAAGATCAGGGATACGCTTG	1.39
CTCGAAAGGTCGGTTGAGGTGAGTATTCGGATAA	2.16
TCGAGTAGGTTAGGAGCATTCAGAATGGCGTCGA	-0.474
TGAATGCGGTTAAAGATCAGGGAACGTGGCGTCG	-0.54
CCTGCTAGGCCAATGGTCAGCTAAAGCAGCTCGC	-0.792
CCTACTGGGCCATTCAGAGGTCATGGATCATATG	3.92
GCGTGTAGATCAAGGTTAAGAAAGACTAAGCTAA	0.0899
CCGGCTGGGGCATAAGGTTACCATAAGCCAGCCC	-0.119
CCTCTGAGGACAGAAGGTCAGAGCTGTCCGCTTT	1.2
CCTAGCAGGCCACTCTGGGTCACTCAAGGCTTGA	0.79
ATCGAAAGGTCGAGGTTAGTATAGAGAAAGGGAA	2.75
TAGCCTAGGTCAGATCGGGCCAGTATCCGCTATA	0.43
GGAACGAGGGCATTCGAGTTGAAAGCATGGCGAT	3.59
CCTACTGGGCCACGAAAGGTCATCGATTCAGTGA	4.24
TCTCGGAGGACACGAAAGGTCAGAGTTCGACATC	4.18
AGAATGAGGTTATACGTAGATCAGCGAAGAAAGT	0.978
CCTACTGGGGCAAGGTCATTGATCAGTCAAAGCA	3.59
